Laboratory results from PubChem BioAssay.
The source made the active and inactive calls.

Test: E. coli growth modulation, two-sided OD650, primary screen, E. coli filamentation project, strain DRC41, 24 h (AID 1093);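 also: MC1000 strain lacking acrAB efflux and sulA so SOS filamentation is blocked; test concentration not given here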
Settings: OD650, 24 h, higher = more signal, called active from +8 up or from −8 down

Row | Compound | z-score
1 | C=CCC(OC(C)=O)[C@@H]1[C@@H](N(Cc2ccc(-c3ccccc3)cc2)C(=O)c2ccc(-c3ccccc3)cc2)c2cc(OCCCO)ccc2N1C(=O)c1ccc2ccccc2c1 (stereo partly specified) | -0.728 (inactive)
2 | CCOC(=O)C[C@H]1[C@H](OC(=O)c2cc3ccccc3oc2=O)[C@@H](NC(=O)c2ccc3ccccc3n2)c2cc(OCCCO)ccc2N1C(=O)Cc1ccc(OC)cc1 | 0.397 (inactive)
3 | Cc1ccc(S[C@]2(C(=O)NCC(F)(F)F)CC(=O)N(Cc3cc(C(F)(F)F)cc(C(F)(F)F)c3)[C@@H]2c2ccc(CO)cc2)cc1 | -0.002 (inactive)
4 | COC(=O)[C@@]1(Cc2ccc(OC)cc2)[C@H]2c3cc(C(=O)N4CCCC4)n(CCc4c[nH]c5ccc(O)cc45)c3C[C@H]2CN1C(=O)c1ccccc1 | 0.573 (inactive)
5 | NC(=O)[C@@]1(Cc2ccccc2)COC(c2ccc(OCCCO)cc2)=N1 | 1.05 (inactive)
6 | COCCOC(=O)N1C(=O)[C@@]2(c3cc(C#CCCO)ccc31)[C@H](C(=O)Nc1nc3ccccc3s1)[C@H]1C(=O)O[C@H](c3ccccc3)[C@H](c3ccccc3)N1[C@@H]2c1ccc(O)cc1 | 0.467 (inactive)
7 | COc1ccc([Si](C)(C)[C@@H]2[C@@H](CCO)O[C@]3(C(=O)N(Cc4ccccc4)c4ccc(N5CCOC5=O)cc43)[C@H]2C)cc1 | 1.44 (inactive)
8 | C=C(/C(=C/C[C@H](OC(C)=O)c1ccc(CO)o1)c1cnc2ccccc2c1)C(C)C | 0.243 (inactive)
9 | COC(=O)[C@@]1(Cc2ccccc2)[C@H]2c3cc(C(=O)N4CCCC4)n(CCc4ccccn4)c3C[C@H]2CN1C(=O)c1ccccc1 | 0.026 (inactive)
10 | COCC(=C=CC[C@H](O)c1ccc(OCCO)cc1)CCO | 0.399 (inactive)
11 | CCOC(=O)C1=C[C@@H](C(C)(C)C)N(S(=O)(=O)c2ccc(C)cc2)[C@H]1c1cccc2ccccc12 | -0.296 (inactive)
12 | C=CC[C@@]1(C(=O)NCCCOC)N=C(c2ccc(OCCCO)cc2)O[C@@H]1c1ccccc1 | 0.734 (inactive)
13 | [N-]=[N+]=Nc1ccccc1C[C@]1(C(=O)NCCN2CCOCC2)COC(c2ccc(OCCCO)cc2)=N1 | 2.56 (inactive)
14 | Cc1ccc(F)cc1S(=O)(=O)N[C@@H]1CCN(Cc2ccc(Br)cc2)C1 | -1.12 (inactive)
15 | OCCCC1=CC(c2ccc(CN3CCCC3)cc2)N(Cc2cc3c(cc2Br)OCO3)CC1 (stereo unspecified) | 0.497 (inactive)
16 | COC(=O)C1=CC(CCCO)=CC(c2ccc(CN3CCCC3)cc2)N(Cc2cccc(OC(F)(F)F)c2)C=C1C(=O)OC (stereo unspecified) | -2.59 (inactive)
17 | CC(CO)N1C(=O)[C@@H]2[C@H]3C(=O)OCC=C[C@H]3OC23C=CCN(Cn2nnc4ccccc42)C(=O)[C@@H]13 (stereo partly specified) | -0.333 (inactive)
18 | CC(C)NC(=O)[C@@]1(c2ccc([N+](=O)[O-])cc2)CC(=O)N(C2CCCCC2)[C@@H]1c1ccc(CO)cc1 | 1.07 (inactive)
19 | O=C1CS(=O)(=O)C(c2cccc([N+](=O)[O-])c2)N1c1ccccc1 (stereo unspecified) | 0.672 (inactive)
20 | NC(=O)NCC#Cc1ccc2c(c1)[C@]1(C(=O)N2)[C@H](c2ccccc2OCCO)N2[C@H](c3ccccc3)[C@H](c3ccccc3)OC(=O)[C@H]2[C@@H]1C(=O)NC[C@H](O)c1ccccc1 | 2.36 (inactive)
21 | CCCC[C@@H](O)C1=C(COc2ccccc2)C[C@H]2C(=O)N(Cc3ccccc3)C(=O)[C@H]2[C@H]1CO | 0.672 (inactive)
22 | COC(=O)[C@@]1(Cc2ccc(F)cc2)[C@H]2c3cc(C(=O)N(C)C)n(Cc4ccc(OC(F)(F)F)cc4)c3C[C@H]2CN1C(=O)c1ccccc1 | -0.623 (inactive)
23 | COCCOC(=O)N1C(=O)[C@@]2(c3cc(C#CC4=CCCCC4)ccc31)[C@H](c1ccccc1OCCO)N1[C@H](c3ccccc3)[C@H](c3ccccc3)OC(=O)[C@H]1[C@@H]2C(=O)N1CCN(c2ncccn2)CC1 | 1.05 (inactive)
24 | O=C1OCCC=C[C@H]2OC34C=CCN(c5ccc6ccccc6c5)C(=O)[C@H]3N(CCCO)C(=O)[C@@H]4C12 (stereo partly specified) | 0.843 (inactive)
25 | CCCC=C(CCC)[C@@H](NS(=O)(=O)CC12CCC(CC1=O)C2(C)C)c1ccc(C(=O)OC)cc1 (stereo partly specified) | 0.0623 (inactive)
26 | CC(C)[Si](C#C[Si](C(C)C)(C(C)C)C(C)C)(O[C@H](c1ccccc1)c1cn(Cc2ccccc2)nn1)C(C)C | 0.769 (inactive)
